High-throughput results from PubChem BioAssay.
SMN2 splice enh = SMN2 splice variant enhancement | HEK293 SMN2-luciferase splicing reporter, luminescence, 30-36 h | Potency, µM (titrated, usually from 46.1 µM), inactives show at the highest dose activity change, positive = activation, usual class: activators | hit rate 2.8% among 210,000; further: % of control where 0% means no effect; nearly all actives have a fitted effect of over 55% in size
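HEK293 cells carry an SMN2 […]–luciferase reporter in which exon 7 inclusion puts luciferase in frame. Cells were plated 10-12 h before compound addition, then incubated 30-36 h at 37C. ONE-Glo luminescence was read; sodium butyrate at 4.5 mM final served as control.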
Luc counter = blocks Kinase-Glo luciferase, a counter-screen artifact. Kinase-Glo luciferase, ATP luminescence, 8 min. Potency, µM (top dose mostly 38.3 µM), inactives show at the top dose activity change, negative = inhibition, usual class: inhibitors. hit rate 0.28% among 200,000; further: on the % scale 0 is the no-effect control and ±100 the full control effect; nearly all actives have a fitted effect of over 60% in size
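Recombinant Kinase-Glo luciferase, 10 uM ATP (linear range), luciferin; imidazole pH 7.2 / KCl / MgCl2 / Tween / BSA buffer; 8 min RT; luminescence.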
ELG1 genotox = inducers of genotoxicity in HEK293T ELG1-luciferase cells; HEK293T ELG1-luciferase reporter, luminescence, 16 h; Potency, µM (series often up to 46 µM), inactives show top-dose activity change, positive = activation, actives largely listed as activators; hit rate 1.3% among 330,000; AID 504466; further: % of control where 0% means no effect; nearly all actives have a fitted effect of over 60% in size
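Reporter readout depends on ELG1 protein level, which increases with genetic stress. After 16 hr compound exposure at 37 °C, luciferase activity was quantified using ONE-Glo.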
Rab9 promoter act = activates the Rab9 promoter; Huh7 Rab9 promoter-luciferase reporter, luminescence, 24 h; Potency, µM (highest dose often 9.22 µM), inactives show at the top dose activation, negative = inhibition, actives largely listed as activators; hit rate 2.8% among 320,000; further: % of control where 0% means no effect; nearly all actives have a fitted effect of over 60% in size
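Using Huh7 cells stably transfected with Rab9 promoter–luciferase, compounds were incubated 24 h at 37 °C, 5% CO2; luciferase luminescence was read 10 min after reagent addition.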
FLuc modulator = firefly luciferase modulation, counter-screen for miR-21 project | P08659 | Potency, µM (doses to about 57.5 µM), inactives show at the highest dose activity change, negative = inhibition, actives largely listed as inhibitors | hit rate 6.9% among 360,000 | purified FLuc, Km substrates, luminescence inhibition | AID 588342;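 further: plate controls were vehicle for no effect and reference inhibitor for full effect; nearly all actives have a fitted effect of over 55% in size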
Target sequence (P08659 whole entry, looked up): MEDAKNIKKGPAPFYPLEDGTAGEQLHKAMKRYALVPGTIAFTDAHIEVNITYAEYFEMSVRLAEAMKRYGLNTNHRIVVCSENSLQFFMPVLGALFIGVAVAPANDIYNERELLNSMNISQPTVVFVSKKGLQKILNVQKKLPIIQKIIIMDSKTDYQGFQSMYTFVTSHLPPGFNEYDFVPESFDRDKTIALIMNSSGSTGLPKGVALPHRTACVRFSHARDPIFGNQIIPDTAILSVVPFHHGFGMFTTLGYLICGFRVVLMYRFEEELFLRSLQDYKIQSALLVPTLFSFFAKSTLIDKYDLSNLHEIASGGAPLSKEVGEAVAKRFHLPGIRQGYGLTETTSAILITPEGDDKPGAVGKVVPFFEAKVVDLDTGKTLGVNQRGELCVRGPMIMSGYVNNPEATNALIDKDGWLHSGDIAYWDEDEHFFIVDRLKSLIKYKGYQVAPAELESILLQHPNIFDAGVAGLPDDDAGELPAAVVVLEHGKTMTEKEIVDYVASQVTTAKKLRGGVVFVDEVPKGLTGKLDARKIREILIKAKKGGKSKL
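Biochemical qHTS of compounds, final roughly 60 µM downward over six points, against 10 nM purified firefly luciferase using Km concentrations of substrates (10 uM D-luciferin, 10 uM ATP) in Tris acetate pH 7.5 buffer; luminescence output.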
NPC1 prom act = activators of NPC1 promoter; Huh7 NPC1 promoter luciferase reporter, 24 h; Potency, µM (highest dose often 9.22 µM), without a hit: at the highest dose activation, usual class: activators; hit rate 2.4% among 320,000; AID 485313; further: % of control where 0% means no effect; nearly all actives have a fitted effect of over 60% in size
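Huh7 cells stably carrying NPC1 promoter–luciferase, plated in Opti-MEM with 10% FBS for 2 h, were exposed to compound in DMSO for 24 h at 37 °C; luciferase reagent was added for 10 min and luminescence read.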
The depositor's hits bear a star; ? = inconclusive; nt = no result given; [ ] = another dose, or the depositor's remark. Shown are actives, neighbours in structure and some others; about 7.5% of the full set was active somewhere. The call rests on the fitted dose curve; in most records, active means well fitted curve in the direction sought with a large enough effect; inconclusive means small, poorly fitted or top-dose-only effect, or another doubt; inactive means no such curve, though single readings can be large; an effect the other way counts as inactive or inconclusive. Potency means the concentration at half of the fitted maximal effect.

SMILES	SMN2 splice enh	Luc counter	ELG1 genotox	Rab9 promoter act	FLuc modulator	NPC1 prom act
CCOC(=O)c1c(NC(=O)C(C)Sc2cn(CCNC(=O)c3ccccc3OC)c3ccccc23)sc2c1CCC2 (stereo not drawn)	2%	nt	nt	nt	-6%	nt
Clc1ccc(CSc2ccc(-c3ccco3)nn2)cc1	?	-5%	15%	?	?	?
CCOc1ccc2c(c1)c(=O)c(C(=O)c1ccc3c(c1)OCO3)cn2Cc1ccc(F)cc1	-5%	nt	nt	nt	2%	nt
O=C(NCCSc1ccccc1)c1ccccc1	11µM*	-6%	?	2.5µM*	?	2.5µM*
Cn1cc([N+](=O)[O-])c(C(=O)NCc2cc3ccccc3[nH]2)n1	-3%	-4%	-3%	-3%	2%	0%
O=C1OCCN/C1=C\C(=O)c1ccc(Cl)cc1	nt	nt	-6%	-7%	24µM*	-2%
Cn1c(=O)c2cc(C(=O)NCCCN3CCN(c4ccc(F)cc4)CC3)sc2c2ccccc21	-4%	nt	nt	nt	-9%	nt
O=C1NC(=S)S/C1=C/c1ccc(N2CCOCC2)o1	-26%	?	15%	11%	9.5µM*	11%
CN(C)c1ccc(/C=N/NC(=O)c2cccc(N3CCCC3=O)c2)cc1	4%	-8%	9%	15%	11µM*	4%
OCCOCCNc1ncnc2c1cnn2-c1ccc(Cl)cc1	-9%	-3%	0%	0.89µM*	9.5µM*	1.1µM*
NC(=O)c1c(NC(=O)c2ccc(F)cc2)sc2c1CCC2	nt	nt	?	1.8µM*	4.3µM*	1.8µM*
CCCC(=O)Nc1cccc(OCc2cc(=O)n3cccc(C)c3n2)c1	nt	nt	nt	nt	-10%	nt
O=C(/C=C/Nc1ccc(Oc2ccccc2)cc1)c1ccco1	nt	?	?	0.71µM*	0.85µM*	0.63µM*
Cc1ccc(-c2nc(C)c(C(=O)O)s2)cc1	nt	-2%	?	?	4.8µM*	-14%
O=C(COc1ccc(Cl)cc1Cl)Nc1ccc(CN2CCOCC2)cc1	nt	nt	1%	-3%	-19%	-1%
O=C(Cn1ccc(C(F)(F)F)n1)N/N=C/c1ccc2c(c1)OCO2	nt	nt	?	6%	19µM*	23%
COc1ccc(NC(=O)c2cc(C)n(Cc3cccs3)c2C)cc1	nt	nt	?	0.32µM*	0.85µM*	0.56µM*
O=C1CCCC1C(=O)Nc1ccc2ccccc2c1 (stereo not drawn)	nt	nt	11%	15%	17µM*	16%
COc1ccccc1C1(O)C(=O)Nc2ccc(C)cc21 (stereo not drawn)	nt	nt	-1%	-5%[1.84 µM]	1%	-5%
CC(=O)N1CCc2cc(S(=O)(=O)NCCC(=O)Nc3ccc4c(c3)OCCO4)ccc21	?	3%	?	26%	15µM*	26%
O=C(O)c1cccc(N/N=C/c2cccc3ccccc23)c1	nt	nt	?	?	0.076µM*	0.1µM*
Cn1c2c(c(=O)n(C)c1=O)C(c1ccccc1C(F)(F)F)CC(=O)N2 (stereo not drawn)	-11%	nt	nt	nt	-1%	nt
CC(NC(=O)c1ccco1)c1nc(-c2ccc(C(C)(C)C)cc2)no1 (stereo not drawn)	nt	nt	-1%	0%	17µM*	8%
Cc1cccnc1NC(=O)NC(=O)c1ccc(C(C)(C)C)s1	nt	nt	?	2.2µM*	5.4µM*	?
CCOC(=O)c1ccc(-c2c(-c3ccccc3OC)sc3ccc(OC)cc23)cc1F	nt	nt	2%	nt	nt	nt
Cc1ccc(-c2ccc(SCC(=O)N3CCCc4ccccc43)nn2)cc1	17%	-2%	3%	8%	8.5µM*	7%
COc1ccc(N(CC(=O)NCCSc2ccccn2)S(C)(=O)=O)cc1	-6%	0%	4%	-4%	6%	0%
CCOC(=O)c1c(NC(=O)c2cc3nc(-c4ccc(Br)cc4)cc(C(F)(F)F)n3n2)sc(C(C)=O)c1C	nt	nt	nt	nt	-6%	nt
N#C/C(=C\c1ccc(OC(=O)c2ccc(Br)s2)cc1)c1nc2ccccc2[nH]1	13µM*	-2%	18%	?	-4%	?
